PubChem BioAssay AID624330 (Southern Research Specialized Biocontainment Screening …, 2012)
The whole screen tested about 340,000 compounds, of which about 2,100 (0.62%) were called active.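 The calls were made as follows: active = first-screen hits whose inhibition reached a set limit at any dose in the follow-up dose series; inconclusive = inhibition above the set first-screen limit but never retested; inactive = the rest.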 A selection follows. Results with a measured potency or affinity are listed apart.

The compounds below were run against Rac GTPase-activating protein 1 (Homo sapiens) (UniProt Q9H0H5) (assay: MgcRacGAP GTPase-activating activity inhibitors, confirmation, biochemical, ADP Hunter fluorescence, primary and confirmatory (AID 624330;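 also: fluorescence reports GDP produced by GAP-driven GTP hydrolysis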)). Settings: MgcRacGAP-stimulated Rac1 GTP hydrolysis, at 30 µM, hits give high values, GST-tagged Rac1 F28L mutant substrate.
Rac GTPase-activating protein 1 (Homo sapiens), sequence (Q9H0H5 whole entry, looked up): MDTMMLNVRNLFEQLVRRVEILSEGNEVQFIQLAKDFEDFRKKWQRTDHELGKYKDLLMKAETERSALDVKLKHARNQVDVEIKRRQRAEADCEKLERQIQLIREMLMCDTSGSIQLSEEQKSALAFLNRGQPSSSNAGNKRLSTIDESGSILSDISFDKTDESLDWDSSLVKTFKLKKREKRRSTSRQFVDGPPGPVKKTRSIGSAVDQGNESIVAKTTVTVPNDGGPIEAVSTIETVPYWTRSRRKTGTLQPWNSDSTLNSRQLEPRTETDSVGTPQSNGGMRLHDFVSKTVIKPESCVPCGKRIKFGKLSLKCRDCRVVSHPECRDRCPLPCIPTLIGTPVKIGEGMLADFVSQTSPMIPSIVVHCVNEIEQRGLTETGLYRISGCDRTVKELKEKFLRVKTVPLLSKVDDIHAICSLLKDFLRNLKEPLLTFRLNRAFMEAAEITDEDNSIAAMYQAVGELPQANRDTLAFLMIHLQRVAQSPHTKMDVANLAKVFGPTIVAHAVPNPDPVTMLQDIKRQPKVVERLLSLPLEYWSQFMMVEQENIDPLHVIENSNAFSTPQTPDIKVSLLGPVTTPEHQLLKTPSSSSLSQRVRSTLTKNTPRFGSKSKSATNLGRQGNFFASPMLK

inhibition, inactive:
COc1ccc(/C=C/C(=O)OC2CCCCC2CN(C)C)cc1 (centres undefined) 1.25%, CCN1CNC(=S)N(c2cccc(C)c2C)C1 7.09%, O=C(O)C1(S(=O)(=O)c2ccc(Cl)cc2)CCC1 6.58%, Cc1cccc(N2N=C(C(=O)Nc3nc(C)cs3)CCC2=O)c1 10.5%, O=C(Nc1cccnc1)c1ccccc1F 6.52%, O=C1Nc2ccccc2/C1=N\N1CCOCC1 3.01%, O=C1Nc2ccccc2C1=NN1CCCCCC1 -3.27%, CCN(Cc1ccccc1)S(=O)(=O)c1ccc(S(=O)(=O)N2CCN(CCC#N)CC2)cc1 -2.32%, Cc1ccc(NC(=O)CN(C)C(=O)CCSc2ccc(F)cc2)cc1 5.93%, COc1cccc(CN(C)C(=O)c2ccc(C)c(S(=O)(=O)N3CCCCC3)c2)c1 3.14%, COCCN(C(=O)CNC(=O)c1cccs1)C(C(=O)NC1CCCC1)c1cccs1 (centres undefined) 8.07%, COc1ccc(NC(=S)NCCSc2ccc(Cl)cc2)c(OC)c1 -1.73%, c1ccc(Nc2ccc3c4c(cccc24)CC3)cc1 16.2%, CC(=O)Nc1ccc2c3c(cccc13)CC2 3.29%, O=[N+]([O-])c1ccccc1N=Nc1ccc(O)cc1 9.07%, COCc1[nH][nH]c(=O)c1C=Nc1ccccc1 9.38%, O=C(OCc1ccccc1Cl)c1cccnc1Cl -1.97%, CCCCn1c(N)c(N(CCOC)C(=O)C(C)N2C(=O)c3ccccc3C2=O)c(=O)[nH]c1=O (centres undefined) 0.26%, CC(OC(=O)c1ccc(Cl)c([N+](=O)[O-])c1)C(=O)N1CCN(Cc2ccccc2)CC1 (centres undefined) 3.69%, CCOc1ccccc1C(=O)NCC(=O)N(C)Cc1ccccc1C 6.49%, COc1ccccc1N(C)S(=O)(=O)c1ccc(C(=O)Nc2cccc(Br)c2)cc1 4.53%, CCc1ccc(-n2c(=O)c3ccccc3n3c(=S)[nH]nc23)cc1 12.2%, COc1cccc(-n2c(=O)c3ccccc3n3c(=S)[nH]nc23)c1 13.7%, CCOC(=O)c1oc2ccccc2c1NC(=O)C(C)(C)C 4.02%, O=C(c1ccccc1)c1ccc(N2CCOCC2)c(F)c1 9.91%, Cc1cccc(C(=O)N2CCC(N3CCC(C(=O)N4CCOCC4)CC3)CC2)c1 7.61%, CCC1Sc2ccccc2N(CC(=O)NC2CC2)C1=O (centres undefined) -0.26%, O=C(O)c1cccc(N2C(=O)C=CC2=O)c1 9.07%, Cc1cc(C)cc(N2C(=O)C=CC2=O)c1 1.25%
